Results on 23 compounds are retold here after PubChem BioAssay (Tox21).

Values joined by “and” are separate entries in the source; they are usually repeats but may differ in a detail not shown here. Equal entries are not always repeated. Results filed as inconclusive are left out. Unmarked numbers belong to inactive results. Active and inactive are the calls of the source. Unless noted, the call rests on the fitted dose curve; in most records, active means well fitted curve in the direction sought with a large enough effect in the repeat runs; inconclusive means weak or mixed curves; inactive means no such curve, though single readings can be large; an effect the other way counts as inactive or inconclusive.

Experiment [1] can be described thus: qHTS assay to identify small molecule antagonists of the thyroid receptor (TR) signaling pathway - cell viability counter screen (AID 743064). Further: nearly all actives have a fitted effect of over 50% in size. The gist of the method:
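GH3.TRE-Luc cells, 4 h pre-plating; cpd + T3 1 nM final; 37 °C 23.5 h; CellTiter-Fluor 30 min; fluorescence read.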
(Quantitative high-throughput screening tests each substance at several concentrations.)

Experiment [2] can be described thus: qHTS assay to identify small molecule antagonists of the thyroid receptor (TR) signaling pathway (AID 743065). Further: nearly all actives have a fitted effect of over 55% in size. Further: potency means the concentration at half of the fitted maximal effect. The gist of the method: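 Antagonism measured as loss of luciferase signal in GH3 cells stably carrying a TRE-luciferase reporter, co-treated with compound and T3 (1 nM final) for 23.5 h at 37 C. Viability was read in the same well by CellTiter-Fluor.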

The test system of experiment [3] is thyroid hormone receptor (rat, GH3 cells). As to the kind of experiment: qHTS assay to identify small molecule agonists of the thyroid receptor (TR) signaling pathway (AID 743066; calls by dose curve).
Experiment [4] has as its target Estrogen receptor (Homo sapiens) (UniProt P03372). The experiment can be described thus: qHTS assay to identify small molecule antagonists of the estrogen receptor alpha (ER-alpha) signaling pathway (AID 743069; active means well fitted curve in the direction sought with a large enough effect in the signal ratio in the repeat runs, not every such curve was filed as active; the % refers to the signal ratio). The gist of the method:
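Antagonist mode: compounds in DMSO were co-added with 17beta-estradiol to ER-alpha-bla HEK293 cells (2% charcoal-stripped serum) and left 18 h at 37C. Reporter inhibition was measured as FRET fluorescence after 2 h LiveBLAzer substrate at room temperature.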

Experiment [5] is described as follows: qHTS assay to identify small molecule antagonists of the estrogen receptor alpha (ER-alpha) signaling pathway - cell viability counter screen (AID 743074; calls by dose curve;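 further: HEK293 cells carrying ER-alpha-UAS-bla reporter stimulated with 17beta-estradiol; nearly all actives have a fitted effect of over 45% in size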).
Experiment [6] addresses Estrogen receptor (Homo sapiens) (UniProt P03372). The experiment can be described thus: qHTS assay to identify small molecule agonists of the estrogen receptor alpha (ER-alpha) signaling pathway (AID 743075; calls by dose curve;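 further: HEK293 GripTite cells with ER-alpha and UAS-driven beta-lactamase reporter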; further: potency means the concentration at half of the fitted maximal effect).
Experiment [7] has the same target. The experiment can be described thus: qHTS assay to identify small molecule agonists of the estrogen receptor alpha (ER-alpha) signaling pathway using the BG1 cell line (AID 743079). Further: nearly all actives have a fitted effect of over 20% in size. Further: potency means the concentration at half of the fitted maximal effect. As to conditions: BG1Luc4E2 cells, ERE-luciferase agonist, 22 h.
A short description of experiment [8]: qHTS assay to identify small molecule antagonists of the estrogen receptor alpha (ER-alpha) signaling pathway using the BG1 cell line (AID 743080; calls by dose curve;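 further: BG1 cells stimulated with 17beta-estradiol alongside compound; nearly all actives have a fitted effect of over 25% in size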). In short, it runs like this: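 BG1Luc4E2, endogenous ER-alpha, 4xERE-luc; 5 d charcoal-stripped FBS, phenol red free; 24 h plating; cpd + 17beta-estradiol 21.5 h, 37 C/5% CO2; CellTiter-Fluor viability 30 min, then ONE-Glo luciferase 30 min RT.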

Experiment [9] can be described thus: qHTS assay to identify small molecule antagonists of the estrogen receptor alpha (ER-alpha) signaling pathway using the BG1 cell line - cell viability counter screen (AID 743081).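 Further: compound given together with 17beta-estradiol as the ER stimulus; nearly all actives have a fitted effect of over 45% in size.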
The target of the next experiment is Aromatase (Homo sapiens) (UniProt P11511). The experiment can be described thus: qHTS assay to identify aromatase inhibitors (AID 743083). Further: nearly all actives have a fitted effect of over 55% in size.
On the % scale 0 is the no-effect control and ±100 the full control effect.

Sequence of Aromatase (Homo sapiens) (P11511 whole entry, looked up): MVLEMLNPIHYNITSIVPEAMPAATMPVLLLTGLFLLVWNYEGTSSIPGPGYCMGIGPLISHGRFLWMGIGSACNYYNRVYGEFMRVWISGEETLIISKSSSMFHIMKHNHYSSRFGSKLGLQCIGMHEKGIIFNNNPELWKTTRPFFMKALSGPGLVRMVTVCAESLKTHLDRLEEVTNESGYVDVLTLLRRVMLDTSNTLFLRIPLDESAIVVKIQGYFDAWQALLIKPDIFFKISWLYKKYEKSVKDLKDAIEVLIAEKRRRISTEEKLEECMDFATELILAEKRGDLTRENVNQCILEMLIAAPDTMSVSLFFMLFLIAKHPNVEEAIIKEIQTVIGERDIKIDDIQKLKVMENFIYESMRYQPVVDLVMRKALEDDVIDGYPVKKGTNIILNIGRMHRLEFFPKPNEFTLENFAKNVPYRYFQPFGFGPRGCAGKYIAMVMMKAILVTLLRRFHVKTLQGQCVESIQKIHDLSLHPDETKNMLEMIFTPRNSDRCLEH
Sequence of Estrogen receptor (Homo sapiens) (P03372 whole entry, looked up): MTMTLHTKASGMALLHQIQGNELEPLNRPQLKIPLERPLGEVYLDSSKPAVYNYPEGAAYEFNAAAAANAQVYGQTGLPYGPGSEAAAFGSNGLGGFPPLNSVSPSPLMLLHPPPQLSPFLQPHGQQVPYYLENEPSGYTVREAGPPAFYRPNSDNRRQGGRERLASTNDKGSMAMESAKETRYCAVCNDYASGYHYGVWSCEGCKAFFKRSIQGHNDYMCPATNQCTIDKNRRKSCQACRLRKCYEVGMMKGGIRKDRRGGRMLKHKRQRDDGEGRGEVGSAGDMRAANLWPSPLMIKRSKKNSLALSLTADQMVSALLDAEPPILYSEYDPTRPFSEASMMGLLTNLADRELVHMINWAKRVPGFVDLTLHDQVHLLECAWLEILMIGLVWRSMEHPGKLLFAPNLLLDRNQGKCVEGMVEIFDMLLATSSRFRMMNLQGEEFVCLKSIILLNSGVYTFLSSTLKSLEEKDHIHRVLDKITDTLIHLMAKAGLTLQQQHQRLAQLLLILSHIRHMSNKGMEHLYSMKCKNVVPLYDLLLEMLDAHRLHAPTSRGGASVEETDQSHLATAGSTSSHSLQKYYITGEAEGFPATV

For the compound `COP(=O)(OC)O/C(C)=C/C(=O)N(C)C`, the Potency entry in experiment [1], in [2], in experiment [3], in experiment [4], in [5] and in [6] was “inactive” in each case. The Potency result (in experiment [8]; in experiment [9]; with Aromatase (Homo sapiens)) was “inactive” throughout. Further, in [7] (at 95 µM (top of the series)), the activation was -7.62%.

Take `COc1ccc(CN2CCNCC2)c(OC)c1OC`: the Potency entry in [1], in [2], in [3], in [4], in [5] and in experiment [6] was “inactive” each time. Besides, the Potency entry (in experiment [8]; in [9]; with Aromatase (Homo sapiens)) was “inactive” in each case. In experiment [7] (at 32.5 µM (top of the series)), the activation is 3.39%.

In the case of `BrCc1ccc(Br)cc1`, the Potency result in experiment [1], in [2], in experiment [3], in [4], in experiment [5] and in experiment [6] was “inactive” in each case. Besides, the Potency entry (in experiment [8]; in experiment [9]; with Aromatase (Homo sapiens)) was “inactive” in each case. The activation in experiment [7] (at 70.3 µM (top of the series)) was -9.06%.

On to `CCCC[N+](=O)[O-]`, for which the Potency result in [1], in experiment [2], in [3], in experiment [4], in experiment [5] and in [6] was “inactive” each time. The Potency entry (in [8]; in [9]; in the experiment with Aromatase (Homo sapiens)) was “inactive” each time. The activation in experiment [7] (at 70.3 µM (top of the series)) was 8.37%.

Take `N[C@@H]1C[C@H]1c1ccccc1`: the Potency entry in experiment [1], in [2], in experiment [3], in experiment [4], in [5] and in [6] was “inactive” each time. The Potency entry in experiment [8] and in [9] was “inactive” in each case. Further, the activation in experiment [7] (at 70.3 µM (top of the series)) is 1.81%.

For the compound `Cc1ccc2c(c1)C1CN(C)CCC1N2` (centres undefined), the Potency entry in [1], in [2], in experiment [3], in [4], in experiment [5] and in experiment [6] was “inactive” throughout. The Potency result (in experiment [8]; in experiment [9]; with Aromatase (Homo sapiens)) was “inactive” in each case. Besides, the activation in experiment [7] (at 70.3 µM (top of the series)) is -4.51%.

As to `COc1cc(CCN)cc(OC)c1OC`, the Potency entry in [1], in experiment [2], in experiment [3], in experiment [4], in [5] and in [6] was “inactive” throughout. The Potency entry in experiment [8] and in experiment [9] was “inactive” throughout. Moreover, the activation in experiment [7] (at 95 µM (top of the series)) is -6.66%.

Turning to `CC(C)[N+](C)(CCC(C(N)=O)(c1ccccc1)c1ccccc1)C(C)C`, the Potency entry in [1], in experiment [2], in experiment [3], in [4], in experiment [5] and in experiment [6] was “inactive” throughout. The Potency entry (in experiment [8]; in experiment [9]; with Aromatase (Homo sapiens)) was “inactive” each time. In [7] (at 32.5 µM (top of the series)), the activation was 1.94%.

Consider `O=C1CC(=O)NC(=O)N1`, for which the Potency entry in [1], in experiment [2], in [3], in [4], in [5] and in [6] was “inactive” in each case. For the same compound, the Potency result (in [8]; in experiment [9]; with Aromatase (Homo sapiens)) was “inactive” throughout. Also, the activation in [7] (at 70.3 µM (top of the series)) is -4.6%.

On to `CC(C)(C1CCC(O)CC1)C1CCC(O)CC1` (centres undefined), for which the Potency result in [1], in [2], in experiment [3], in experiment [4], in experiment [5] and in [8] was “inactive” in each case. Moreover, the Potency result (in experiment [9]; in the experiment with Aromatase (Homo sapiens)) was “inactive” in each case. The Potency in experiment [6] is 49 µM [activator] (active); in experiment [7], 54.5 µM (active).

Regarding `CC(C)(C)C(=O)Cl`, the Potency result in experiment [1], in experiment [2], in experiment [3], in experiment [4], in experiment [5] and in [6] was “inactive” throughout. Besides, the Potency entry (in experiment [8]; in [9]; with Aromatase (Homo sapiens)) was “inactive” throughout. In [7] (at 95 µM (top of the series)), the activation is -4.71%.

As to `C=CC1(C)OC(=O)N(c2cc(Cl)cc(Cl)c2)C1=O` (centres undefined), the Potency result in experiment [1], in experiment [2], in experiment [3], in experiment [4], in [5] and in [6] was “inactive” each time. Besides, the Potency result (in [8]; in experiment [9]; with Aromatase (Homo sapiens)) was “inactive” in each case. Moreover, the activation in experiment [7] (at 70.3 µM (top of the series)) was -20.8% and -18.1%.

As to `CC(=O)CN(CC(C)=O)N=O`, the Potency result in experiment [1], in experiment [2], in experiment [3], in [4], in [5] and in experiment [6] was “inactive” each time. In addition, the Potency result (in experiment [8]; in experiment [9]; with Aromatase (Homo sapiens)) was “inactive” throughout. Moreover, the activation in experiment [7] (at 70.3 µM (top of the series)) was -5.98%.

Take `C(COCC1CO1)OCC1CO1` (centres undefined): the Potency entry in [1], in experiment [3], in experiment [4], in experiment [5], in experiment [6] and in [8] was “inactive” each time. Besides, the Potency entry (in experiment [9]; with Aromatase (Homo sapiens)) was “inactive” throughout. In experiment [2], the Potency was 43.3 µM (active). The activation in [7] (at 70.3 µM (top of the series)) is 0.393%.

On to `N#CN`, for which the Potency result in experiment [1], in [2], in experiment [3], in [4], in [5] and in experiment [6] was “inactive” each time. For the same compound, the Potency entry (in [8]; in experiment [9]; with Aromatase (Homo sapiens)) was “inactive” in each case. Besides, the activation in experiment [7] (at 70.3 µM (top of the series)) was -14.8%; in experiment [7] (at 260 µM (top of the series)), -1.65%.

As for `CNC(=O)Oc1ccccc1C(C)C`, the Potency result in experiment [1], in experiment [2], in [3], in experiment [4], in experiment [5] and in experiment [6] was “inactive” each time. The Potency entry (in experiment [8]; in experiment [9]; with Aromatase (Homo sapiens)) was “inactive” each time. Further, the activation in [7] (at 70.3 µM (top of the series)) is -4.06%.

With `O=C(Cl)c1ccccc1`, the Potency result in experiment [1], in experiment [2], in experiment [3], in experiment [4], in [5] and in experiment [6] was “inactive” throughout. The Potency result (in experiment [8]; in experiment [9]; in the experiment with Aromatase (Homo sapiens)) was “inactive” each time. Besides, the activation in [7] (at 95 µM (top of the series)) is 1.6%.

On to `CCNc1nc(NCC)nc(SC)n1`, for which the Potency result in experiment [1], in [2], in experiment [3], in experiment [4], in experiment [5] and in [6] was “inactive” throughout. Besides, the Potency result (in experiment [8]; in experiment [9]; with Aromatase (Homo sapiens)) was “inactive” throughout. In addition, the activation in [7] (at 70.3 µM (top of the series)) was -15.9%.

Regarding `Cc1ccc(Cl)c(O)c1`, the Potency result in [1], in experiment [2], in experiment [3], in [4], in experiment [5] and in [6] was “inactive” in each case. Besides, the Potency entry (in experiment [8]; in [9]; in the experiment with Aromatase (Homo sapiens)) was “inactive” throughout. For the same compound, the activation in [7] (at 70.3 µM (top of the series)) was 9.43%.

Consider `O=C(O)c1c(Cl)ccc2cc(Cl)cnc12`, for which the Potency entry in [1], in experiment [2], in [3], in experiment [4], in experiment [5] and in [6] was “inactive” throughout. In addition, the Potency entry (in experiment [8]; in [9]; in the experiment with Aromatase (Homo sapiens)) was “inactive” throughout. Besides, in experiment [7] (at 70.3 µM (top of the series)), the activation was 3.83%.

In the case of `CCCCCCC(=O)CCCCCC/C=C/C[C@@H](O)[C@H](O)[C@@](N)(CO)C(=O)O`, the Potency entry in experiment [1], in [2], in experiment [3], in experiment [4], in experiment [5] and in experiment [6] was “inactive” in each case. Further, the Potency result (in [8]; in experiment [9]; with Aromatase (Homo sapiens)) was “inactive” throughout. Further, the activation in experiment [7] (at 70.3 µM (top of the series)) was -8.98% and -0.434%.

In the case of `CCCCCCCC(=O)Cl`, the Potency entry in experiment [1], in [2], in [3], in [4], in experiment [5] and in experiment [6] was “inactive” each time. The Potency result (in experiment [8]; in experiment [9]; with Aromatase (Homo sapiens)) was “inactive” each time. Also, the activation in experiment [7] (at 95 µM (top of the series)) was -1.47%.

As for `[O-][Br+2]([O-])O`, the Potency entry in [1], in experiment [2], in experiment [3], in [4], in experiment [5] and in [6] was “inactive” in each case. Also, the Potency entry (in experiment [8]; in experiment [9]; with Aromatase (Homo sapiens)) was “inactive” throughout. In addition, the activation in [7] (at 70.3 µM (top of the series)) was 1.35%.
